# CYP2C9 inh = blockers of cytochrome P450 2C9 activity – biochemical, luminescence, ADME assay, primary screen | 20% of 96,000 active | AID 777, 2007 | inhibition, % at 5 µM | CYP2C9 Supersomes, luciferin-H conversion;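 active = blocking of liver enzyme CYP2C9 beyond about 50% at 5 µM, limit read from the data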
# Target sequence (P11712 whole entry, looked up): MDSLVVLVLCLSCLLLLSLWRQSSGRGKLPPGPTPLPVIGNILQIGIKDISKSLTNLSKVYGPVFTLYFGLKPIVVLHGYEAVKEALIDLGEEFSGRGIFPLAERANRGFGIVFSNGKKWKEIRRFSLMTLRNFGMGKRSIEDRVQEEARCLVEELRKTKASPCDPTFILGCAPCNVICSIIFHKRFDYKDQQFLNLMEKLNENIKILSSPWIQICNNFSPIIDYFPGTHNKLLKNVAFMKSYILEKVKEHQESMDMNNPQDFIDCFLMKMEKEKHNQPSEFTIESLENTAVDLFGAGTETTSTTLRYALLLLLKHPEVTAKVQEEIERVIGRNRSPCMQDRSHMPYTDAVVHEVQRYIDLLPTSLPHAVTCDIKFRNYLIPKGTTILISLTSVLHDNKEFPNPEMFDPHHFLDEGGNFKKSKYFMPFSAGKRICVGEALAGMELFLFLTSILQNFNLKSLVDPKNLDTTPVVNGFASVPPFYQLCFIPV
# CYP2C19 act = human CYP2C19 activators, primary screen, biochemical, luminescence. Cytochrome P450 2C19 (Homo sapiens), P33261. recombinant CYP2C19, luciferin-H EGE luminescence; stronger effect = higher value; 0 = fully inhibited enzyme, 1 = untreated enzyme. activation factor at 5 µM. 96,000 tested, under 10 active. AID 1025, 2008;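 active = activation factor of at least 2 at 5 µM in the primary screen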;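 note: 0 = wells with 2.5 mM tranylcypromine and 1 = vehicle-only wells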
# CYP2C9 act = human CYP2C9 activators, primary screen, biochemical, luminescence; recombinant CYP2C9, luciferin-H conversion; stronger effect = higher value; factor 1 = untreated enzyme, 0 = blocked; 1.4% of 96,000 active; AID 1024, 2008; activation factor at 5 µM;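 active = activation factor of 2 or more for CYP2C9 at a 5 µM dose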;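 note: 0 = sulfaphenazole-blocked wells and 1 = vehicle-only wells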
# CYP2C19 inh = blockers of cytochrome P450 2C19 activity – biochemical, luminescence, ADME assay, primary screen; CYP2C19 Supersomes, luciferin-H EGE luminescence, 30 min; inhibition, % at 5 µM; 21% of 96,000 active;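 active = CYP2C19 inhibition above a set limit at 5 µM in the primary screen, cut at about 50% in these data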;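 note: plate controls were negative control wells for no effect and 2.5 mM tranylcypromine positive control for full effect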
# hDAT+cocaine = changed hDAT dopamine uptake under cocaine IC80, either direction, primary screen, cocaine antagonist project, cell-based, LLC-PK1 hDAT, [14C]-dopamine uptake, MLSMR | B-score at 10 µM | Sodium-dependent dopamine transporter (Homo sapiens), Q01959 | AID 449768, 2010 | 1.3% of 110,000 active | LLC-PK1 hDAT cells, [14C]-dopamine uptake with cocaine IC80; actives deviate in either direction;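 active = Z score or B-score, a plate-position-corrected score, falls beyond the plate's 99.7% confidence bounds, in either direction; inactive = both scores lie inside the 99.7% bounds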;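 note: scored against the spread of the other compound wells on the same plate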
# D1 mod = D1 CRE-luciferase signal change, two-sided – cell-based, HEK293 D1, dopamine EC30, D1 allosteric modulator project, primary screen; dopamine EC30 potentiation; actives deviate in either direction; B-score at 10 µM; AID 641, 2007; 5.9% of 58,000 active;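 active = luminescence count or its row- and column-corrected plate score outside the 99.7% band of the plate's sample wells, on either side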
# D1 mod confirm = D1 receptor positive allosteric modulators, retest, confirmation, cell-based, HEK293 D1, CRE-luciferase, duplicate | shares compounds with D1 mod | dopamine EC30 potentiation; stronger effect = higher value | luminescence at 10 µM | 88% of 2,200 active | AID 642, 2007;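 active = luminescence in either of two replicates above the same-plate mean plus 3 SD of the low-dose dopamine control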
# D1 ag no DA = D1 receptor agonism without dopamine, confirmation, mechanism study for D1 allosteric modulator project, cell-based, HEK293 D1, CRE-luciferase, secondary assay 1. shares compounds with D1 mod. luminescence, no dopamine; stronger effect = higher value. luminescence at 10 µM. 0.8% of 1,900 active. AID 646, 2007; in the data active = luminescence above about 3900
# Isoprot counter = counter-screen for D1 modulators: isoproterenol response in HEK293 cells | 63% of 2,200 active | AID 647 | calls only at 10 µM | HEK293 D1 CRE-luciferase, isoproterenol EC30 counter-screen | shares compounds with D1 mod;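 active = luminescence in either replicate above plate mean of wells with a partly effective reference agonist dose plus 3 SD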;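 note: isoproterenol raises cAMP through native beta-adrenoceptor Gs so signal bypasses D1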
# Active calls of the source: *; i = inactive; · = not tested or not shown; + = active, no number. An excerpt weighted towards active compounds, which were near 28% of everything screened.
SMILES,CYP2C9 inh,CYP2C19 act,CYP2C9 act,CYP2C19 inh,hDAT+cocaine,D1 mod,D1 mod confirm,D1 ag no DA,Isoprot counter
NC(=O)c1c(NC(=O)CSc2nnc(-c3ccco3)n2-c2ccccc2)sc2c1CCC2,94*,0.3,0.1,69*,1.4,4.8*,10124*,1620,i
CCCn1c(SCC(=O)N2CCCC2)nc2c1c(=O)n(C)c(=O)n2C,12,0.9,0.9,13,0.047,·,·,·,·
O=C(Cn1[nH]c(=O)c2ccccc2c1=O)OCC(=O)N(Cc1ccccc1)Cc1ccccc1,18,0.6,0.8,38,0.45,·,·,·,·
COc1ccc(C2=NOC(C(=O)NC3CCCCC3)C2)cc1OC (stereo unspecified),-83,0.8,1.8,22,-0.11,4.6*,14608*,1788,i
Cc1nn(Cc2ccc(F)cc2)c(C)c1NC(=O)c1cc(-c2ccc3c(c2)OCO3)on1,-4,1,1,-1,-0.83,0.45,·,·,·
COc1ccc(/C=C(/NC(=O)c2ccccc2)C(=O)N/N=C/c2cccs2)cc1OC,3,0.7,1,29,0.82,·,·,·,·
c1ccc(Cn2c(NCc3ccco3)nc3ccccc32)cc1,81*,0.2,0.2,83*,-0.36,12*,14512*,1716,i
COCC(=O)Nc1nnc(Cc2ccc(OC)c(OC)c2)s1,-63,1,1.6,-4,0.0097,9.8*,19508*,1696,+
COCCCNC(=O)CS(=O)Cc1nc(-c2cccc(OC)c2)oc1C (stereo unspecified),46,0.9,0.5,7,1.4,0.3,·,·,·
CC(=C\C(=O)O)/C(=C/c1ccccc1)C(=O)O,-28,1,1.3,4,-0.5,·,·,·,·
Cc1ccc(Cn2c(N3CCCCCC3)nc3c2c(=O)[nH]c(=O)n3C)cc1,0,1,1,3,1.7,3.1*,9560*,1668,+
CCOc1cc(-c2cc(-c3ccc(N)cc3)nc(N)c2C#N)ccc1O,89*,0.3,0.1,70*,-0.71,8.6*,19856*,1656,+
COc1ccc(C(=O)NC2=C(C#N)CCC2)cc1OC,-11,1.2,1.1,-23,0.11,13*,12668*,·,+
COc1ccc(N2CCN(S(=O)(=O)Cc3ccccc3)CC2)cc1,-17,1.3,1.2,-30,-0.37,·,·,·,·
Cc1c(C)c2ccc(OC3CCCCC3=O)cc2oc1=O (stereo unspecified),14,1,0.9,4,·,2.5*,6564*,1492,i
Nn1c(SC/C=C/c2ccccc2)nnc1-c1cccnc1,-19,1.1,1.2,-12,0.011,-0.27,·,·,·
O=C(Cn1nc(C(F)(F)F)c2c1CCCCC2)N1CCOCC1,4,0.7,1,30,0.073,-0.61,·,·,·
COc1cc([N+](=O)[O-])ccc1NC(=O)CN(C)C,-14,1.1,1.1,-6,-0.11,·,·,·,·
Cc1cccc2cc(CN(CC3CCCO3)C(=O)c3cccnc3)c3nnnn3c12 (stereo unspecified),49,0.9,0.5,13,2.4,5.5*,15420*,·,+
CCCNc1nc2c(c(=O)n(C)c(=O)n2C)n1CCC(C)C,48,0.9,0.5,6,0.91,-0.18,·,·,·
CCC(=O)Nc1ccc(NC(=O)CSc2nc3cc4c(cc3cc2C)CCC4)cc1,24,1,0.8,-3,-0.28,·,·,·,·

# High-throughput results from PubChem BioAssay.
